CYP2C19 activ: human CYP2C19 activators, primary screen, biochemical, luminescence. Cytochrome P450 2C19 (Homo sapiens), P33261. recombinant CYP2C19, luciferin-H EGE luminescence; hits give high values; 0 = fully inhibited enzyme, 1 = untreated enzyme. activation factor at 5 µM. 96,000 tested, under 10 active. AID 1025, 2008;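 active = activation factor of at least 2 at 5 µM in the primary screen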
CYP2C19 inh: blockers of cytochrome P450 2C19 activity – biochemical, luminescence, ADME assay, primary screen; P33261; 96,000 compounds, 21% hits; inhibition, % at 5 µM; CYP2C19 Supersomes, luciferin-H EGE luminescence, 30 min;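 active = CYP2C19 inhibition above a set limit at 5 µM in the primary screen, cut at about 50% in these data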
PLK1 inh: human PLK1 kinase inhibitors, primary screen, biochemical, TR-FRET | Serine/threonine-protein kinase PLK1 (Homo sapiens), P53350 | recombinant PLK1 kinase, TR-FRET peptide phosphorylation | inhibition, % at 10 µM | 97,000 compounds, 0.53% hits | AID 619, 2007;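 active = inhibition of 50% or more in the single-concentration screen; inactive = inhibition below 50%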
CYP2C9 act: human CYP2C9 activators, primary screen, biochemical, luminescence; recombinant CYP2C9, luciferin-H conversion; hits give high values; factor 1 = untreated enzyme, 0 = blocked; activation factor at 5 µM; 96,000 compounds, 1.4% hits;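 active = activation factor of 2 or more for CYP2C9 at a 5 µM dose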
Target sequence (P11712 whole entry, looked up): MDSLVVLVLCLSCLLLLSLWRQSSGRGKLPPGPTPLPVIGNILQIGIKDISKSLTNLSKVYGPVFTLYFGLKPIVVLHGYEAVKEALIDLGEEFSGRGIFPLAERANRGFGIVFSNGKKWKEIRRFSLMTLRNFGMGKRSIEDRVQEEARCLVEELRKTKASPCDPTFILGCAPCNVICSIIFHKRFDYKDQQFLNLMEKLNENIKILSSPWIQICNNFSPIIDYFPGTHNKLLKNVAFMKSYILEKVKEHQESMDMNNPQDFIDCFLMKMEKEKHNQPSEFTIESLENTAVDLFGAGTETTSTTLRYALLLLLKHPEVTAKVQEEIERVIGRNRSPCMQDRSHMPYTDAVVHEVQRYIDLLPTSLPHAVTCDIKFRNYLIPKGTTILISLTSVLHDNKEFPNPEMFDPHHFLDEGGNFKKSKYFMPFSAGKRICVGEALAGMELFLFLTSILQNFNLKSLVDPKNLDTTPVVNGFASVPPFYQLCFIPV
CYP2C9 inhib: blockers of cytochrome P450 2C9 activity – biochemical, luminescence, ADME assay, primary screen. P11712. CYP2C9 Supersomes, luciferin-H conversion. inhibition, % at 5 µM. 96,000 compounds, 20% hits. AID 777, 2007;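 active = blocking of liver enzyme CYP2C9 beyond about 50% at 5 µM, limit read from the data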
PLK1 PBD inh: Plk1 polo box domain binding inhibitors, primary screen, biochemical, fluorescence polarization; AID 693, 2007; Serine/threonine-protein kinase PLK1 (Homo sapiens), P53350; Plk1 PBD phosphopeptide binding; 97,000 compounds, 0.13% hits; inhibition, %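 (tested at about 20 µM)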; in the data active = inhibition above about 34%, passing the limit was not always enough
Of the large screens only hits and unclear results are named; the others gave an inactive call. Rows were chosen to be rich in hits. Some 28% of all compounds tested hit in one or more screens of this group.

COc1ccc(N2CCN(C(=O)CSc3nnc(-c4ccc5[nH]c(C)c(C)c5c4)o3)CC2)cc1	none
Cc1cc(C)n(-c2nc3c(c(=O)n(Cc4ccc(Cl)c(Cl)c4)c(=O)n3C)n2C)n1	none (no result: CYP2C19 activ, CYP2C19 inh, CYP2C9 act, CYP2C9 inhib)
c1csc(-c2csc3nc(CN4CCOCC4)nc(NCc4ccc5c(c4)OCO5)c23)c1	CYP2C19 inh 79.2, CYP2C9 inhib 84.0
CCN(CCCNC(=O)c1ccc(N2CCCC2=O)cc1)c1cccc(C)c1	none
O=C(c1cccc(S(=O)(=O)N2CCCCC2)c1)N1CCCCC1	none
Cc1ccc(-c2cc(C(=O)N3CCCc4ccccc43)c3ccccc3n2)cc1	CYP2C19 inh 71, CYP2C9 inhib 93
COC(=O)Cn1cnc2c(nnn2-c2ccc(C)cc2)c1=O	none
CCCN(Cc1cc2cc(OC)ccc2[nH]c1=O)C(=O)c1ccncc1	CYP2C19 inh 68
O=C(Cn1nnc2c(cnn2-c2ccc(F)cc2)c1=O)OC1CCCCC1	CYP2C19 inh 62.5
CCCCCC(/C=N/Nc1ccc(S(=O)(=O)N2CCOCC2)cc1[N+](=O)[O-])=C\c1ccccc1	CYP2C9 inhib 82
C=CCn1c(Cc2cccs2)nnc1SCC(=O)Nc1ccc(C(=O)OCC)cc1	none
CC1(C)CC(=O)C2=C(C1)Nc1ccccc1NC2c1cccnc1 (stereo not given)	none (no result: PLK1 inh, PLK1 PBD inh)
O=C(CCC1CCCC1)N1CCN(C(=O)c2ccco2)CC1	none
CCOC(=O)c1ccc(-n2c(C)nc3ccccc3c2=O)cc1	none
CC(C)(C)OC(=O)N1CCC(c2c(C(=O)O)cnn2-c2ccccc2)CC1	none
COC(=O)Nc1ccc2c(c1)N(C(=O)CCN1CCN3CCCC3C1)c1ccccc1S2 (stereo not given)	none
COc1ccc(Cc2nnc(NC(=O)c3c(-c4ccccc4)noc3C)s2)cc1OC	CYP2C9 inhib 54 (no result: PLK1 inh, PLK1 PBD inh)
CCCNC(=O)CN(C)C(=O)c1n[nH]c2ccccc12	none
C#CCn1c(=NC(=O)c2cccs2)sc2cccc(OCC)c21	CYP2C9 inhib 67.6
CC(=O)Nc1cc(C(F)(F)F)ccc1OCCOc1ccccc1	none (no result: CYP2C19 activ, CYP2C19 inh, CYP2C9 act, CYP2C9 inhib)
CC(C)CCNC(=O)c1ccc2c(c1)N(Cc1ccccc1)C(=O)CS2=O (stereo not given)	CYP2C9 inhib 50 (no result: PLK1 inh, PLK1 PBD inh)
Cc1cc(C(=O)OCC(=O)N2CC(C)CC(C)C2)c(C)o1 (stereo not given)	CYP2C19 inh 55
CC1Cc2ccccc2N1C(=O)Cn1c(=O)oc2cc(S(=O)(=O)NC3CCCC3)ccc21 (stereo not given)	CYP2C9 inhib 69.2
O=C(Nc1cccnc1)c1cccs1	none
O=C(Cn1cc(C(=S)N2CCOCC2)c2ccccc21)N1CCOCC1	none
Cc1nc(Sc2ccccc2)c(C#N)cc1-c1ccccc1	CYP2C19 inh 58, CYP2C9 inhib 70
Cc1cccc(OC2(c3ccccc3)OC(=O)c3ccccc32)c1C (stereo not given)	CYP2C9 inhib 83
CC(=O)Nc1nc(S(=O)(=O)c2ccc(C)cc2)c(Cl)s1	CYP2C19 inh 55
Cn1c(C(=O)N2CCCC(C(=O)NCc3cccs3)C2)cc2sccc21 (stereo not given)	none
COc1ccc(N(C)S(=O)(=O)c2cccc3cccnc23)c(OC)c1	CYP2C19 inh 60.3
CCCC(=O)NC(=S)Nc1cccc(Cl)c1N1CCCCC1	CYP2C19 inh 69, CYP2C9 inhib 93
CCN(CC)CCNC(=O)CS(=O)Cc1nc(-c2ccc(C)cc2)oc1C (stereo not given)	none
CCOC(=O)c1csc(NC(=O)CSc2nnc(C3CC3)n2C)n1	none
CCCCC(=O)Nc1nc(C)c(-c2csc(Nc3ccccc3OC)n2)s1	none
CCOc1cc(C2C(C(=O)OCC(C)C)=C(C)N=C3SCCC(=O)N32)ccc1OC(C)=O (stereo not given)	CYP2C19 inh 51.8
CC(=O)N1CCC(Nc2ccc(C)cc2)CC1	CYP2C9 inhib 53.5
Cc1nc(SCC(=O)c2cc3ccccc3oc2=O)c(C#N)c(C)c1C(=O)Nc1ccccc1	CYP2C9 inhib 51
Cc1c(C(=O)OCCOC(C)C)[nH]c2c1C(=O)CC(C)(C)C2	CYP2C19 inh 58.2, CYP2C9 inhib 70.3 (no result: PLK1 inh, PLK1 PBD inh)
O=C(c1ccco1)N1CCC(c2ccccc2)C1 (stereo not given)	CYP2C19 inh 78, CYP2C9 inhib 51
CS(=O)(=O)N1CCCC(C(=O)NCCCN2CCN(Cc3ccccc3)CC2)C1 (stereo not given)	CYP2C9 inhib 59
O=C(NCCc1c[nH]c2ccccc12)C1Cc2ccccc2CN1C(=O)c1ccco1 (stereo not given)	CYP2C19 inh 95, CYP2C9 inhib 63
COc1ccc(S(=O)(=O)Nc2ccc(N(C)C(C)=O)cc2)cc1	CYP2C19 inh 93.0, CYP2C9 inhib 83.3
CC[C@@H](C(=O)n1nc(C)cc1C)[C@H](NS(=O)(=O)c1ccc(C)cc1)c1ccccc1	none
COc1ccc(CNC(=O)C/C(C)=N/NC(=O)C(c2ccccc2)c2ccccc2)cc1	CYP2C9 inhib 56
CCOC(=O)N1CCN(C(=O)CN(C2CCCCC2)S(=O)(=O)c2c(C)cc(C)cc2C)CC1	CYP2C9 inhib 63
O=C1c2cccc3cccc(c23)C(=O)N1c1nncs1	none (no result: PLK1 inh, PLK1 PBD inh)
CC(=O)N1CCc2c(sc(NC(=O)c3ccc4c(c3)OCCO4)c2C#N)C1	none (no result: PLK1 inh, PLK1 PBD inh)
C/C(CC(C)(C)C1CCCCC1)=N\NC(N)=S	CYP2C19 inh 93.1
NC(=O)C1CCN(c2nnnn2-c2ccccc2)CC1	none
CCCCn1c(SCC(=O)OCC)nnc1-c1ccoc1C	CYP2C9 inhib 55
COC(=O)c1cc(OC)c(OC)cc1NC(=O)CN1CCCCC1	none
C=CCn1c(O)c(C=Nc2ccc(Cc3ccncc3)cc2)c(=O)[nH]c1=S	CYP2C19 inh 88.1, CYP2C9 inhib 83.1
CCOC(=O)C1=C(C)NC(SCC(=O)O)=C(C#N)C1c1ccco1 (stereo not given)	none
Cc1cccc(OCCCC(=O)Nc2ccc(Br)cc2)c1	CYP2C19 inh 59
CC(C)C(NC(=O)CNC(=O)OC(C)(C)C)C(=O)NCc1ccccc1 (stereo not given)	none

Source: PubChem BioAssay (several laboratories)
